We go through eight compounds from PubChem BioAssay (NCI).

Values joined by “and” are separate entries in the source; they are usually repeats but may differ in a detail not shown here. Equal values may be shown once. Compounds without any hit were thinned out: in the full panel of roughly 79,000, 15% have a hit. Where a structure was tested more than once in an assay, its records may differ in their call. Active and inactive are the calls of the source. Rule as the data show it: active = growth inhibition above about 70%; inactive = the rest.

The nature of experiment [1]: NCI Yeast Anticancer Drug Screen. Data for the rad50 strain (AID 155).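 Also: 0% = growth of vehicle-only cultures of the same strain.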 The conditions noted are these: S. cerevisiae rad50 strain growth inhibition, stronger effect = higher value. The gist of the method:
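DNA repair mutant yeast, compound exposure, growth read-out; inhibition is taken relative to vehicle.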

Experiment [2] is described as follows: NCI Yeast Anticancer Drug Screen. Data for the mec2-1 strain (AID 157). The conditions noted are these: S. cerevisiae mec2-1 strain, stronger effect = higher value. The method in brief:
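Strain: mec2-1 (DNA repair/cell cycle alteration). Compound exposure, then growth measured; inhibition expressed relative to vehicle.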

The nature of experiment [3]: NCI Yeast Anticancer Drug Screen. Data for the sgs1 mgt1 strain (AID 161).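 Also: 0% = growth of cultures given vehicle only.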 To be noted: S. cerevisiae sgs1 mgt1 strain, stronger effect = higher value. The gist of the method: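 Read-out: growth inhibition vs vehicle controls. Cells: mutant yeast strain deficient in DNA damage repair.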
The nature of experiment [4]: NCI Yeast Anticancer Drug Screen. Data for the cln2 rad14 strain (AID 165).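 Also: 0% = growth equal to vehicle treated cultures.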 To be noted: S. cerevisiae cln2 rad14 strain, stronger effect = higher value. The gist of the method: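 Compounds are applied to the cln2 rad14 yeast strain, and growth is then compared with that of vehicle-treated cultures to give inhibition.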
Experiment [5] is described as follows: NCI Yeast Anticancer Drug Screen. Data for the bub3 strain (AID 167). The conditions noted are these: S. cerevisiae bub3 mutant strain, stronger effect = higher value. The gist of the method: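 In this screen, a yeast mutant lacking normal mitotic checkpoint function is challenged with compound. Relative growth versus vehicle gives the inhibition value.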
Experiment [6] in a line: NCI Yeast Anticancer Drug Screen. Data for the wt2 strain (AID 169).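 Also: 0% = growth of vehicle-treated yeast cultures.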 The conditions noted are these: S. cerevisiae wt2 strain growth inhibition, stronger effect = higher value. The method in brief:
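This strain belongs to a panel of yeast strains with defined genetic alterations in DNA damage repair or cell cycle control. Compounds are applied, and growth inhibition is measured against vehicle-treated cultures.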

Experiment [7] can be described thus: NCI Yeast Anticancer Drug Screen. Data for the mlh1 rad18 strain (AID 175). To be noted: S. cerevisiae mlh1 rad18 strain growth inhibition, stronger effect = higher value. The gist of the method:
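Read-out is yeast growth inhibition, calculated against vehicle-only controls. The compound was applied to a strain engineered with DNA damage repair alterations.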

Where [8] appears, read: at 5.0 µM (retest, dose inferred, filed as 0.5).
The mark [9] stands for this setting: at 50.0 µM (retest, dose inferred, filed as 5.0).

Consider `S=c1nc[nH]c2[nH]ccc12`, for which the growth inhibition in experiment [1] (setting [8]) was -3% (inactive); in experiment [1] (setting [9]), -4% (inactive); in experiment [1] (at 50.0 µM), 10.1% (inactive); in experiment [2] (setting [8]), 2% (inactive); in experiment [2] (setting [9]) it was -3% (inactive); in experiment [2] (at 50.0 µM) it was 0.6% (inactive). The growth inhibition in experiment [3] (setting [8]) is 0% (inactive); in experiment [3] (setting [9]), -2% (inactive); in experiment [3] (at 50.0 µM) it was -2.35% (inactive); in experiment [4] (setting [8]), -2% (inactive); in experiment [4] (setting [9]), -7% (inactive); in experiment [4] (at 50.0 µM), 48% (inactive). Moreover, the figures for the growth inhibition in experiment [5] (setting [8]), in experiment [5] (setting [9]) and in experiment [5] (at 50.0 µM) were -1% (inactive), -6% (inactive) and -5.4% (inactive), respectively.
As for `C=C1C(=O)OC2CC(C)C3C4OC4C(O)C3(C)C(O)C12` (configuration not stated), the growth inhibition in experiment [1] (setting [8]) is 2% (inactive); in experiment [1] (setting [9]), 0% (inactive); in experiment [1] (at 50.0 µM) it was 69.9% (inactive); in experiment [2] (setting [8]), 2% (inactive); in experiment [2] (setting [9]), 4% (inactive); in experiment [2] (at 50.0 µM) it was 39.1% (inactive). Also, the growth inhibition was 4% (inactive) in experiment [3] (setting [8]); 8% (inactive) in experiment [3] (setting [9]); 65.7% (inactive) in experiment [3] (at 50.0 µM); -3% (inactive) in experiment [4] (setting [8]); -6% (inactive) in experiment [4] (setting [9]); 50.4% (inactive) in experiment [4] (at 50.0 µM). Further, the growth inhibition in experiment [5] (setting [8]) was 2% (inactive); in experiment [5] (setting [9]), 6% (inactive); in experiment [5] (at 50.0 µM), 71% (active).
With `c1ccc2nc3c(ccc4ccccc43)cc2c1`, the growth inhibition is 22% (inactive) in experiment [1] (setting [8]); 31% (inactive) in experiment [1] (setting [9]); 86% (active) in experiment [1] (at 50.0 µM); 41% (inactive) in experiment [2] (setting [8]); 45% (inactive) in experiment [2] (setting [9]); 75.9% (active) in experiment [2] (at 50.0 µM). Further, the growth inhibition is -17% (inactive) in experiment [3] (setting [8]); 94% (active) in experiment [3] (setting [9]); 84.5% (active) in experiment [3] (at 50.0 µM); 5% (inactive) in experiment [4] (setting [8]); 91% (active) in experiment [4] (setting [9]); 68.7% (inactive) in experiment [4] (at 50.0 µM). In addition, the growth inhibition was 0% (inactive) in experiment [5] (setting [8]); 99% (active) in experiment [5] (setting [9]); 84% (active) in experiment [5] (at 50.0 µM); 18% (inactive) in experiment [6] (at 1.2 µM); 16% (inactive) in experiment [6] (at 3.7 µM); 64% (inactive) in experiment [6] (at 11.0 µM). Moreover, the growth inhibition in experiment [6] (at 33.0 µM) was 94% (active); in experiment [6] (at 100.0 µM), 89% (active); in experiment [7] (setting [8]), 20% (inactive); in experiment [7] (setting [9]) it was 49% (inactive); in experiment [7] (at 50.0 µM), 83% (active).
As for `COc1cccc(-c2nnc(-c3ccccc3)o2)c1`, the growth inhibition in experiment [1] (setting [8]) is 32% (inactive) and 33% (inactive); in experiment [1] (setting [9]), 36% (inactive) and 55% (inactive); in experiment [1] (at 50.0 µM), 29.4% (inactive) and 89.1% (active); in experiment [2] (setting [8]) it was 36% (inactive) and 45% (inactive); in experiment [2] (setting [9]) it was 40% (inactive) and 55% (inactive); in experiment [2] (at 50.0 µM), 16.4% (inactive) and 85.8% (active). The growth inhibition was -1% (inactive) and 11% (inactive) in experiment [3] (setting [8]); 52% (inactive) and 99% (active) in experiment [3] (setting [9]); 33.5% (inactive) and 89.4% (active) in experiment [3] (at 50.0 µM); 73% (active) and 21% (inactive) in experiment [4] (setting [8]); 18% (inactive) and 98% (active) in experiment [4] (setting [9]); 32.5% (inactive) and 80.2% (active) in experiment [4] (at 50.0 µM). Moreover, the growth inhibition was 30% (inactive) and 13% (inactive) in experiment [5] (setting [8]); 85% (active) and 98% (active) in experiment [5] (setting [9]); 71% (active) and 15.5% (inactive) in experiment [5] (at 50.0 µM); 20% (inactive) in experiment [6] (at 1.2 µM); 7% (inactive) in experiment [6] (at 3.7 µM); 4% (inactive) in experiment [6] (at 11.0 µM). Besides, the growth inhibition in experiment [6] (at 33.0 µM) was 46% (inactive); in experiment [6] (at 100.0 µM), 97% (active); in experiment [7] (setting [8]) it was 30% (inactive) and 34% (inactive); in experiment [7] (setting [9]), 44% (inactive) and 54% (inactive); in experiment [7] (at 50.0 µM) it was 16.9% (inactive) and 84.1% (active).
Regarding `Cc1cccc(Cc2ccccc2Cl)c1O`, the growth inhibition in experiment [1] (setting [8]) is 0% (inactive); in experiment [1] (setting [9]), 93% (active); in experiment [1] (at 50.0 µM), 83.2% (active); in experiment [2] (setting [8]) it was -1% (inactive); in experiment [2] (setting [9]), 93% (active); in experiment [2] (at 50.0 µM), 38% (inactive). In addition, the growth inhibition is 1% (inactive) in experiment [3] (setting [8]); 80% (active) in experiment [3] (setting [9]); 89.2% (active) in experiment [3] (at 50.0 µM); -7% (inactive) in experiment [4] (setting [8]); 84% (active) in experiment [4] (setting [9]); 98.6% (active) in experiment [4] (at 50.0 µM). For the same compound, the growth inhibition in experiment [5] (setting [8]) was -1% (inactive); in experiment [5] (setting [9]) it was 82% (active); in experiment [5] (at 50.0 µM) it was 89.8% (active).
With `CCSC1=C(C)C(=O)c2ccccc2C1=O`, the growth inhibition in experiment [1] (setting [8]) is 35% (inactive); in experiment [1] (setting [9]), 99% (active); in experiment [1] (at 50.0 µM) it was 70.1% (active); in experiment [2] (setting [8]) it was 32% (inactive); in experiment [2] (setting [9]) it was 99% (active); in experiment [2] (at 50.0 µM) it was 50.1% (inactive). Moreover, the growth inhibition in experiment [3] (setting [8]) was 7% (inactive); in experiment [3] (setting [9]), 26% (inactive); in experiment [3] (at 50.0 µM), 74.2% (active); in experiment [4] (setting [8]), 44% (inactive); in experiment [4] (setting [9]) it was 34% (inactive); in experiment [4] (at 50.0 µM), 41.9% (inactive). Also, the growth inhibition in experiment [5] (setting [8]) was -6% (inactive); in experiment [5] (setting [9]), 36% (inactive); in experiment [5] (at 50.0 µM), 77.2% (active); in experiment [6] (at 1.2 µM) it was 18% (inactive); in experiment [6] (at 3.7 µM), 11% (inactive); in experiment [6] (at 11.0 µM), 6% (inactive). In addition, the growth inhibition was 20% (inactive) in experiment [6] (at 33.0 µM); 98% (active) in experiment [6] (at 100.0 µM); 11% (inactive) in experiment [7] (setting [8]); 62% (inactive) in experiment [7] (setting [9]); 55% (inactive) in experiment [7] (at 50.0 µM).
With `Clc1ccc(CNNCc2ccc(Cl)cc2)cc1`, the growth inhibition in experiment [1] (setting [8]) was -12% (inactive); in experiment [1] (setting [9]), 85% (active); in experiment [1] (at 50.0 µM), 7.2% (inactive) and 78.7% (active); in experiment [2] (setting [8]) it was 0% (inactive); in experiment [2] (setting [9]), 96% (active); in experiment [2] (at 50.0 µM) it was -3.05% (inactive) and -2.3% (inactive). Also, the growth inhibition in experiment [3] (setting [8]) is -2% (inactive); in experiment [3] (setting [9]), 98% (active); in experiment [3] (at 50.0 µM), -3% (inactive) and 58.5% (inactive); in experiment [4] (setting [8]), -1% (inactive); in experiment [4] (setting [9]), 72% (active); in experiment [4] (at 50.0 µM), -10.4% (inactive) and 16.6% (inactive). For the same compound, the growth inhibition in experiment [5] (setting [8]) is 46% (inactive); in experiment [5] (setting [9]) it was 96% (active); in experiment [5] (at 50.0 µM), -9.95% (inactive) and 72.6% (active).
Consider `CC(C)N1CSC(=S)N(Cc2ccccc2)C1`, for which the growth inhibition in experiment [1] (setting [8]) was 55% (inactive); in experiment [1] (setting [9]), 91% (active); in experiment [1] (at 50.0 µM), 77.7% (active); in experiment [2] (setting [8]), 46% (inactive); in experiment [2] (setting [9]), 92% (active); in experiment [2] (at 50.0 µM), 81.5% (active). Besides, the growth inhibition in experiment [3] (setting [8]) is -5% (inactive); in experiment [3] (setting [9]) it was 98% (active); in experiment [3] (at 50.0 µM), 46.3% (inactive); in experiment [4] (setting [8]) it was 56% (inactive); in experiment [4] (setting [9]), 92% (active); in experiment [4] (at 50.0 µM), 19.5% (inactive). In addition, the growth inhibition is 6% (inactive) in experiment [5] (setting [8]); 92% (active) in experiment [5] (setting [9]); 88.2% (active) in experiment [5] (at 50.0 µM); 0% (inactive) in experiment [6] (at 1.2 µM); 7% (inactive) in experiment [6] (at 3.7 µM); 23% (inactive) in experiment [6] (at 11.0 µM). Also, the growth inhibition was 55% (inactive) in experiment [6] (at 33.0 µM); 67% (inactive) in experiment [6] (at 100.0 µM); 30% (inactive) in experiment [7] (setting [8]); 66% (inactive) in experiment [7] (setting [9]); 59.5% (inactive) in experiment [7] (at 50.0 µM).
